ADAM17 inh: ADAM17 inhibition, QFRET primary screen. recombinant ADAM17, EDANS/DABCYL FRET peptide cleavage. inhibition, % at 6.95 µM. P78536. 0.83% of 370,000 active;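 active means inhibition above the mean of compounds lying between control limits plus 3 SD, set per campaign, cut at about 8.5% in these data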;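 further: 0% = DMSO-only wells as the low control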
ADAM10 inh: ADAM10 inhibition, QFRET primary screen; recombinant ADAM10, EDANS/DABCYL FRET peptide cleavage, 3 h; 0.62% of 370,000 active; O14672; inhibition, % at 7 µM;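 active means inhibition above a per-campaign cutoff equal to the mean of compounds falling between control-based bounds plus 3 SD, cut at about 20% in these data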;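 further: 0% = DMSO wells while the 100% control is not disclosed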
rCAG RNA binder: molecules binding r(CAG) RNA repeats; r(CAG) RNA repeat, TO-PRO-1 dye displacement fluorescence; 1.3% of 370,000 active; inhibition, % at 3 µM; AID 651821;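 active means inhibition above the plate cutoff, the mean of all test compounds on that plate plus 3 SD, cut at about 35% in these data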;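 further: 0% = DMSO alone and 100% = 100 µM mitoxantrone as full dye displacement; higher means more dye released from RNA so lower well fluorescence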
KLK7 zymogen act: activators of human kallikrein-7 zymogen; AID 652039; P49862; 0.9% of 370,000 active; purified proKLK7, EDANS-DABCYL substrate fluorescence; 100% is mature enzyme control, 0% vehicle; activation, % at 7 µM;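 active means activation above the mean of all tested compounds plus 3 SD, computed per campaign excluding outliers beyond control limits, cut at about 13% in these data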
Target sequence (P49862 whole entry, looked up): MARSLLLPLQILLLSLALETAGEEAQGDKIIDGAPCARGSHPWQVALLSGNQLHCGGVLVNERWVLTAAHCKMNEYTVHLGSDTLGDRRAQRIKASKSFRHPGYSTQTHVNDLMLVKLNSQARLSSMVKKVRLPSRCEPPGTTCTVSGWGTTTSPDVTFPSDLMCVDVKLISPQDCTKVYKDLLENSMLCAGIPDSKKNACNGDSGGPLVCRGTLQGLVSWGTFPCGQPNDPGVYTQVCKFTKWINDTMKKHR
NR3A LBD binder: modulates the human NR3A ligand-binding domain. NR3A LBD differential scanning fluorimetry, Tm shift; 0% = protein alone, 100% = glycine-bound protein. Tm shift relative to glycine control, % at 25 µM. 2.5% of 340,000 active;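 active means melting temperature shift of at least 10% of the positive control shift, at one fixed dose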
AHR activator: activators of human aryl hydrocarbon receptor. AHR-responsive luciferase reporter cells, luminescence. P35869. 2.5% of 320,000 active. activation, % at 5 µM; in the data active means activation above about 47%;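 further: 0% = vehicle wells and 100% = reference agonist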
Starred values were filed as active, the others as inactive; i = inactive; x = no result given. Only some compounds are listed: those with a hit (about 7% of all), similar ones and a draw of the others.

SMILES | ADAM17 inh | ADAM10 inh | rCAG RNA binder | KLK7 zymogen act | NR3A LBD binder | AHR activator
Nc1ccn(C2OC(CCl)C(O)C2O)c(=O)n1 (stereo not given) | -1 | -13 | 2 | 0 | x | x
O=C(Nc1cccc(S(=O)(=O)c2cccc(NC(=O)c3ccco3)c2)c1)c1ccco1 | 0 | 1 | 20 | 0 | 35* | 0
Cc1ccc(C(=O)Nc2ccc(S(=O)(=O)N3CCOCC3)cc2)cc1 | 2 | 4 | 1 | 0 | 8 | 1
COc1cc(C(=O)NC(=S)Nc2ccc(N3CCCC3)cc2)cc(OC)c1OC | -1 | 0 | 8 | 0 | -2 | 24
Cc1cc(-n2c(SCc3ccccc3F)nc3n[nH]c(C)c3c2=N)ccc1Cl | 4 | 5 | 17 | -3 | 2 | 55*
NS(=O)(=O)c1ccc(NN=C2CCCCC2)c([N+](=O)[O-])c1 | 4 | 8 | 4 | 0 | 11* | 9
C[C@H]1COc2cc(Br)ccc2S(=O)(=O)N1Cc1cn(Cc2ccc(Br)cc2)nn1 | -1 | -4 | 4 | 0 | x | x
COc1ccc(OC)c(CNC(=O)CCCc2cn(C)c3ccccc23)c1 | -1 | -16 | 1 | 0 | 0 | 71*
CCN(CC)C(=O)CSc1nc2c(c(-c3cccnc3)c1C#N)CCCC2 | -1 | -3 | -5 | 0 | -2 | 67*
Cc1ccc(C(=O)CSc2nsc(C)c2C#N)cc1 | -1 | 1 | -3 | 0 | 15* | -5
Oc1c(Cl)cc(Cl)c2cccnc12 | 1 | 6 | 6 | 0 | 0 | x
Clc1ccccc1-c1csc(Nc2cccnc2)n1 | 6 | -4 | 3 | 0 | 0 | 68*
COC(=O)c1ccc(NC(=O)COC(=O)CCC2CCCC2)cc1 | 4 | 5 | 0 | 1 | -1 | 0
O=C(Cn1cnc2ccccc2c1=O)c1ccccc1 | 2 | 2 | 4 | -1 | 1 | 48*
CC1(C)OC(=O)C2=C(CC(CCc3ccccc3)OC2c2cccc(C(F)(F)F)c2)O1 (stereo not given) | 0 | 2 | 2 | -1 | x | x
CN(C)c1ccc(P(=O)(Nc2ccccc2)N2CCOCC2)c(NC(=O)c2cccs2)c1 (stereo not given) | 0 | -10 | 1 | 0 | -2 | 12
CCCCCCCCN1C(=O)[C@@H](CC(=O)N2CCCC2)C[C@@]2(C(=O)OC)C1=C[C@H](C(C)(C)C)O[C@@H]2C | 0 | -3 | 3 | 0 | x | x
O=C(CN1C(=O)/C(=C\c2ccccc2Cl)Oc2ccccc21)NCc1cccnc1 | -69 | -186 | 3 | -82 | -1 | 11
O=C(CN1C(=O)S/C(=C\c2ccccn2)C1=O)Nc1ccccc1 | -3 | -2 | 2 | -1 | 0 | x
Cc1cc(C)c(C(N)=O)c(Nc2cccc3ccccc23)n1 | -1 | 5 | 4 | 0 | -1 | 52*
COc1ccc(NC(=S)N/N=C/c2ccc(F)c(F)c2)cc1 | 1 | 5 | 2 | 0 | 3 | 114*
Cc1ccc(-n2c(C(C)C)nc3oc4ccccc4c(=O)c3c2=O)cc1 | -7 | 3 | 3 | -1 | -1 | 75*
COc1ccc2[nH]c3c(NCc4ccco4)ncnc3c2c1 | x | x | x | x | -18 | 71*
Cc1cc(Cl)nc(-n2nc(C)cc2C)n1 | -1 | -7 | 0 | 1 | -5 | 1
Brc1ccc(-c2cnc(-c3cccs3)o2)cc1 | -68 | -248 | 7 | -7 | 8 | 66*
SMILES | ADAM17 inh | ADAM10 inh | rCAG RNA binder | KLK7 zymogen act | NR3A LBD binder | AHR activator
COC(=O)C1=C(C)N(Cc2cccc(C(F)(F)F)c2)C(=NCc2ccc(OC)cc2)NC1c1ccc(F)cc1 (stereo not given) | 0 | 2 | 9 | 0 | x | x
O=C(N/N=C/c1cccc([N+](=O)[O-])c1)c1cc(-c2ccc3c(c2)OCO3)n[nH]1 | -4 | -6 | 1 | 0 | 29* | 20
COc1ccc(C2Nc3ccccc3C(=O)N2Cc2ccccc2)cc1OC (stereo not given) | -401 | i | 0 | -1 | -1 | -4
C#CCNC(=O)C1=C[C@@H](c2cn(C(C)=O)c3ccccc23)C[C@@H](OCc2ccc(CO)cc2)O1 | -1 | 2 | -2 | 1 | -2 | 47*
COc1ccc(C(=O)NCCCNC(=O)c2ccc(C)nc2)cc1 | -1 | 6 | 0 | 0 | -4 | -1
COc1cc(OC)cc(C(=O)N(CCCN2C(=O)c3cccc4cccc(c34)C2=O)c2cccc(OC)c2)c1 | -2 | -9 | 11 | -19 | -2 | 103*
Cc1ccc(/C(N)=N/OC(=O)c2ccc3ccccc3c2)cc1 | 0 | -6 | 1 | 0 | 27* | 25
Cc1ccc2[nH]c3c(N4CCN(Cc5ccccc5)CC4)ncnc3c2c1 | -58 | -350 | -1 | 1 | -9 | 65*
CCCCCCCCN1CN2Cc3ccccc3C2CS1(=O)=O (stereo not given) | 0 | 6 | -1 | 1 | x | x
On1cnnc1-c1ccccc1 | -2 | 0 | 0 | 0 | 11* | 1
Cc1ccc(O)c(-c2cc(-c3ccc(F)cc3)no2)c1 | -1 | 2 | 3 | 0 | 5 | -7
CCc1cc2c(=O)c(-c3nc4ccccc4n3C)coc2c(CN2CCOCC2)c1O | -12 | -45 | -2 | 2 | -2 | 1
COc1c(Cl)c(=O)oc2ccc(Cl)cc12 | -4 | -14 | 2 | 0 | x | x
S=C(Nc1ccc(-c2nc3ccccc3[nH]2)cc1)Nc1cccnc1 | -105 | -330 | 9 | 1 | 37* | 9
CCCc1ccc(-c2cc(NC(=O)Cc3c(C)[nH]c4ccccc34)ccc2Nc2cccnc2)cc1 | 7 | 9 | 13 | -2 | x | x
COc1ccc(NC(=S)Nc2ccc3snnc3c2)cc1 | -3 | -3 | 10 | 1 | 28* | 67*
Cc1ccccc1NC(=O)/C(C#N)=C/c1ccsc1 | 0 | -7 | -3 | 0 | -1 | 70*
COC(=O)c1ccc(S(=O)(=O)N2CCC(NC(=O)Cc3cccc(C)c3)CC2)cc1 | -3 | 4 | 3 | 0 | x | x
Fc1cccc(CSc2nc3ncc(Cl)cc3[nH]2)c1 | -1 | -3 | 1 | 0 | 2 | 46
COc1cc2c(cc1NC(=O)/C=C/c1ccccc1)oc1ccccc12 | -2 | 1 | 17 | -9 | 20* | -1
FC(F)Oc1ccc(NC(=S)Nc2ccc3cn[nH]c3c2)cc1 | -11 | -19 | 3 | 0 | 17* | 22
CCOc1ccc(N(CC(=O)Nc2ccc(OC)cc2)S(=O)(=O)c2c(C)noc2C)cc1 | 1 | 1 | 3 | 0 | -9 | 0
COC(=O)C1CCN(C(c2ccc(OC)c(OC)c2)c2sc3nc(C)nn3c2O)CC1 (stereo not given) | -1 | -2 | 2 | 0 | 13* | -2
COc1ccc(/C=N/Nc2nc(C)cc(-c3ccccc3)n2)cc1OC | 5 | 8 | 0 | 0 | -1 | 52*
Cc1ccc(-c2csc(NS(=O)(=O)c3cccc(F)c3)n2)o1 | -2 | -6 | 71* | 1 | 4 | 7

Screening results (PubChem BioAssay)
